# GLA spleen mod: inhibitors or activators of human alpha-galactosidase in spleen homogenate; hit rate 0.008% among 240,000; human spleen homogenate, 4MU-alpha-Gal fluorescence, 40 min; Potency, µM (highest dose often 80 µM), for the others: at the top dose activity change, negative = inhibition, hits mostly inhibitors; AID 2107; P06280;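 also: potency is read from the fitted curve at half-maximal effect; 0% = enzyme with vehicle and -100% = no enzyme basal signal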
# Target sequence (P06280 32-429 limits assumed): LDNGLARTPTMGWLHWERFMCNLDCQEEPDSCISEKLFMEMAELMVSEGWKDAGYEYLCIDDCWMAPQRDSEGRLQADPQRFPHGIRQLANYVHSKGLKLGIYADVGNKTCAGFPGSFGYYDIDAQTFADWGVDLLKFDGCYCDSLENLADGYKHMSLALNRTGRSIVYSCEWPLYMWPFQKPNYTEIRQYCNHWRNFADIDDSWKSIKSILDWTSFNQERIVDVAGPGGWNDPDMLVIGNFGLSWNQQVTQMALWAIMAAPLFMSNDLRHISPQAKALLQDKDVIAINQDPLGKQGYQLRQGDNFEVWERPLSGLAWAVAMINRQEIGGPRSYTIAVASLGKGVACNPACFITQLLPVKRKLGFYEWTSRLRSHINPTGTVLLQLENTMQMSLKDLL
#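 Human spleen homogenate (1 ug) was the enzyme source, with 4-methylumbelliferyl-alpha-D-galactopyranoside (1 mM final) in pH 5.0 citrate buffer with 0.01% Tween-20. Compounds were titrated; after 40 min at 37C, NaOH/glycine stop, 4-MU fluorescence read; AC50 from Hill fits.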
# HPGD inh: inhibitors of human 15-hydroxyprostaglandin dehydrogenase (HPGD); AID 894; Potency, µM, inactives show at the top dose activity change, negative = inhibition, usual class: inhibitors; purified HPGD, NADH fluorescence kinetic, PGE2 substrate; hit rate 4.3% among 150,000; P15428; active = well fitted inhibition curve with a large enough effect, not every such curve was filed as active; inconclusive = small, poorly fitted or top-dose-only effect, or another doubt; inactive = no such curve, though single readings can be large or run the other way; also: potency is read from the fitted curve at half-maximal effect
# Target sequence (P15428 whole entry, looked up): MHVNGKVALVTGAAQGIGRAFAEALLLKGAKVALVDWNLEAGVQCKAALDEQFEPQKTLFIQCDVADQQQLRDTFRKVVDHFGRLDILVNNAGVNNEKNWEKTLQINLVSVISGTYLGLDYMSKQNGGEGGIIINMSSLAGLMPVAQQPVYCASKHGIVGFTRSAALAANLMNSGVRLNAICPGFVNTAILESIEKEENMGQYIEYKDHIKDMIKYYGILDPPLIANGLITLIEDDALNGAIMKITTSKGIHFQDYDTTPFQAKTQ
#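 NADH formation kinetics: reaction with 30 uM PGE2 and 1 mM NAD+ (final), 20 nM enzyme, Tris-HCl pH 8 with Tween 20, after 15 min compound preincubation at room temperature. Fluorescence change, last versus first of five reads.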
# GLA inh pH 4.5: inhibitors of human alpha-galactosidase A at pH 4.5 | purified enzyme, 4-MU-alpha-Gal fluorescence, pH 4.5 | 230,000 tested, under 10 active | P06280 | activity change, negative = inhibition, % at 105 µM;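 also: 0% = full activity with enzyme and -100% = basal without enzyme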
# PNC inhibitor: inhibitors of perinucleolar compartment assembly | activity change (PNC), negative = inhibition, % at 10 µM | hit rate 3.1% among 140,000 | PC3M PTB-GFP, PNC prevalence imaging, 16 h; stronger effect = lower value | AID 2417;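 active = readout at or below -70, meaning at least 70% loss of cells showing the perinucleolar compartment, a nuclear body marking cancer cells; inconclusive = readout between -30 and a set limit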;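 also: plate controls were DMSO wells for no effect and camptothecin positive control wells for full effect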
#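 Read-out is percentage of cells bearing a perinucleolar compartment, from automated 20x imaging of fixed, Hoechst-stained PC3M PTB-GFP cells. Cells were seeded 4 h, then exposed 16 h to compound (23 nl of library stock) in duplicate plates.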
# ALOX12 inhib: 12-hLO (ALOX12) enzyme inhibition. purified 12-hLO, xylenol orange hydroperoxide absorbance. hit rate 0.12% among 150,000. P18054. Potency, µM (series often up to 57.1 µM), for inactives: top-dose activity change, negative = inhibition, most hits filed as inhibitors; also: potency is read from the fitted curve at half-maximal effect; nearly all actives have a fitted effect of over 55% in size
#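 Lipoxygenase turnover measured by absorbance at 573 and 405 nm after Fe-XO development. Human 12hLO 150 nM, arachidonate 40 uM, pH 7.0 Hepes buffer with detergent; 15 min compound preincubation, 30 min reaction.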
# ALDH1A1 block: inhibitors of human aldehyde dehydrogenase 1A1; Purified ALDH1A1, NADH fluorescence, propionaldehyde substrate; Potency, µM (highest dose often 75.3 µM), for inactives: at the highest dose activity, negative = inhibition, usual class: inhibitors; hit rate 7.3% among 220,000; active = well fitted inhibition curve with a large enough effect, not every such curve was filed as active; inconclusive = small, poorly fitted or top-dose-only effect, or another doubt; inactive = no such curve, though single readings can be large or run the other way;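 also: potency is read from the fitted curve at half-maximal effect; plate controls were no enzyme wells and a reference inhibitor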
# * = called active by the depositor; ? = inconclusive; nt = not tested or not shown; [ ] = remark or other dose. Sampled rows, rich in hits. Any-hit rate of the full collection: about 10%. Unless noted, calls follow the shape of the dose curve; as a rule, active = well fitted curve in the direction sought with a large enough effect; inconclusive = small, poorly fitted or top-dose-only effect, or another doubt; inactive = no such curve, though single readings can be large; an effect the other way counts as inactive or inconclusive. Unless noted, % is scaled to controls: 0 for no effect and ±100 for the full control effect.
SMILES,GLA spleen mod,HPGD inh,GLA inh pH 4.5,PNC inhibitor,ALOX12 inhib,ALDH1A1 block
Cc1ccc(CNC(=O)C23CN(Cc4ccccc4)CC2C(c2ccc([N+](=O)[O-])cc2)=NO3)cc1 (stereo not given),-13%,-14%,-9,?,-10%,?
COC(=O)CSc1nc2nc(C)cc(C)n2n1,-6%,-16%,-5,-85*,-1%,-11%
COc1cc(/C=C(/C#N)c2ccc(F)cc2)ccc1Oc1ccc([N+](=O)[O-])cn1,10%,-4%,-3,8,-1%,-1%
COc1ccccc1C(=O)NCc1ccc(-c2nc3ccccc3s2)cc1,4%,18µM*,-13,?,-3%,?
Cc1cc(N2CC(C)OC(C)C2)n2cc(-c3ccccc3)nc2n1 (stereo not given),10%,nt,4,nt,nt,?
COc1ccc(S(=O)(=O)Nc2ccccn2)c(C)c1C,1%,-8%,-12,?,-4%,25µM*
Cc1ccc(S(=O)(=O)N2CCN(CC(=O)NC3CCCc4ccccc43)CC2)c(C)c1 (stereo not given),0%,-8%,-1,13,-21%,13µM*
CCN(CC)CCCNc1nc2ccccc2[nH]1,5%,-2%,8,-22,14%,6%
S=C(Nc1ccc(Oc2ccccc2)cc1)NC1CCCC1,-19%,-6%,-6,?,14µM*,-10%
CCOC(=O)N1CCN(C(=O)c2ccc3c(=O)n(Cc4ccccc4)c(=S)[nH]c3c2)CC1,1%,-14%,-24,57,-11%,?
CCN(CC)c1ccc(C=O)c(OC)c1,-5%,nt,-9,nt,nt,4µM*
Cc1[nH]n(-c2ccccc2)c(=S)c1C=Nc1cccc([N+](=O)[O-])c1,0%,8.9µM*,11,-22,32µM*,5.6µM*
Cc1ccc(C)c(C(=O)CSc2n[nH]c(C)n2)c1,?,nt,-1,-6,-25%,?
CCN=c1scc(-c2ccco2)n1/N=C/c1ccc(OC)c(O)c1,-5%,-11%,-1,-11,-14%,?
COc1cc(-c2nnc(SCC(=O)c3ccc(C)cc3)o2)cc(OC)c1OC,1%,-6%,-12,?,1%,28µM*
O=c1c(C/C=C/c2ccccc2)c(O)ccn1Cc1cccc(Cl)c1,0%,nt,-2,nt,nt,-10%
CCCCC[C@H](O)/C=C/[C@@H]1[C@@H](C/C=C\CCCC(=O)O)[C@@H](O)C[C@@H]1O,-15%,-16%,-4,nt,0%,?
CCOC(=O)/C(C(=O)Nc1ccc(Cl)cc1Cl)=C1/NC(C)(C)Cc2ccccc21,-3%,-17%,-9,-8,-6%,13µM*
COc1cccc(/C=c2\sc3nc(-c4cccs4)nn3c2=O)c1OC,-1%,14µM*,-4,?,-8%,4%
O=C(NCCCCNC(=O)c1cccs1)c1cccs1,-13%,-14%,-11,-114*,2%,2%
CC(=O)c1cccc(NC(=O)C(=O)c2cn(CC(=O)N3CCCCC3)c3ccccc23)c1,0%,nt,-11,nt,nt,?
CC(=O)NNS(=O)(=O)c1ccc(-c2cc(C(F)(F)F)n(C)n2)s1,-9%,nt,-1,nt,nt,nt
O=C(CCc1nc2ccccc2[nH]1)NCc1ccc2c(c1)OCO2,2%,-15%,8,36,2%,-8%
Cc1cccc(CCNC(=O)C2CCN(S(=O)(=O)c3ccccc3)CC2)c1,-2%,nt,-6,nt,nt,-11%
C=CCn1c(Cc2cccs2)nnc1SCC(=O)Nc1cccc(OC)c1,-15%,-4%,-2,-5,-8%,-2%
SMILES,GLA spleen mod,HPGD inh,GLA inh pH 4.5,PNC inhibitor,ALOX12 inhib,ALDH1A1 block
C[N+](C)([O-])Cc1cc(-c2ccccc2)ccc1O,nt,-11%,nt,nt,1%[11.4 µM],-9%[13.5 µM]
CCCC(C(=O)NCC1CCCO1)N(Cc1ccco1)C(=O)CNS(=O)(=O)c1ccccc1 (stereo not given),3%,-1%,3,49,3%,11µM*
C/C(CCc1ccc2c(c1)OCO2)=N\NC(=O)c1ccccc1Br,5%,nt,-14,nt,nt,-4%
COc1ccc(NC(=O)C2CCCO2)cc1 (stereo not given),4%,25µM*,-4,?,-2%,6%
Oc1c(CN2CCN(c3ccccn3)CC2)cc(Cl)c2cccnc12,6%,-12%,-5,?,-24%,-1%
Cc1cc(C)cc(NC(=O)C(=O)NCc2ccccn2)c1,15%,2%,1,-84*,1%,4%
COc1ccc(C(O)c2nc3ccccc3n2C(C)C)cc1 (stereo not given),2%,nt,0,nt,nt,nt
Fc1cccc(NC(=S)N2CCCC2)c1,2%,-5%,-12,-25,3%,21%
O=C(Nc1ccc2c(c1)OCCO2)C1CCN(C(=O)c2ccc(Cl)cc2)CC1,13%,-3%,-6,-29,-2%,-11%
COc1cccc(-c2nc(NCCNC(C)=O)c3ccccc3n2)c1,10%,nt,nt,nt,nt,4%
Cc1nnc(N2C(=O)C(O)=C(C(=O)c3ccco3)C2c2ccc(C(C)(C)C)cc2)s1 (stereo not given),6%,-6%,4,-109*,7%,0%
COc1cc2nc(Cl)nc(N3CCN(C)CC3)c2cc1OC,-23%,nt,-5,nt,nt,-9%
O=C(O)c1ccc(S(=O)(=O)N[C@H](Cc2c[nH]c3ccccc23)C(=O)O)cc1,2%,nt,nt,nt,nt,nt
COc1ccc(NC(=S)NNC(=O)CNc2ccc(Cl)cc2)cc1,-3%,nt,3,nt,nt,10µM*
COC(=O)C(NC(=O)COc1ccccc1)(Nc1nc2c(s1)CCCC2)C(F)(F)F (stereo not given),-9%,35µM*,-2,-14,0%,-3%
N[C@H](CC(=O)O)C(=O)O,18%,-7%,-1,nt,0%,16%
O=C(O)c1ccccc1-c1nc2ccccc2n1-c1ccccc1,-7%,3%,-5,-109*,-2%,0%
Fc1cccc(F)c1-n1c(CN2CCCC2)csc1=S,1%,nt,3,nt,nt,22µM*
O=C(CSc1nc2ccccc2s1)NNC(=S)Nc1ccccc1,8%,?,-4,?,-10%,8.9µM*
Cc1c(N/N=C(\C#N)C(=O)c2ccccc2)c(=O)n(-c2ccccc2)n1C,1%,-23%,-8,9,-12%,?
O=C(Nc1ccc(Cl)cc1)N1CCCN(Cc2ccccc2F)C1,-2%,13µM*,1,-10,-8%,-7%
COc1ccc(-n2c(=O)cnc3cnc(Oc4cccc(Cl)c4)nc32)cc1,0%,-7%,nt,nt,-3%,?
O=Cc1ccc(N2CCCC2)c(F)c1,0%,-15%,-7,?,3%,1.6µM*
Cc1ccc(CSc2ccc(-c3ccc4c(c3)OCO4)nn2)cc1,0%,?,4,8,-1%,11µM*
COc1ccc2c(C)cc(SCC#N)nc2c1,-1%,24%,-3,35,-8%,-10%

# Compound activity (PubChem BioAssay)
